Assay in all cases: NCI-60 one-dose screen, 48 h (100 = growth as untreated, 0 = no growth, -100 = all killed)
Conditions in all cases: 10 µM unless noted

Test [1] deals with MCF7 breast.
The subject of test [2] is MOLT-4 leukemia.
For test [3], the system named is RPMI-8226 leukemia.
The test system of test [4] is OVCAR-8 ovarian.
The test system of test [5] is OVCAR-5 ovarian.
In test [6] the test system is OVCAR-4 ovarian.
The test system of test [7] is SK-OV-3 ovarian.
Test [8] concerns IGROV1 ovarian.
Test [9] deals with OVCAR-3 ovarian.
The test system of test [10] is HS 578T breast.
The subject of test [11] is NCI/ADR-RES ovarian.
Test [12] has as its system BT-549 breast.
The subject of test [13] is MDA-MB-435 melanoma.
The test system of test [14] is SW-620 colon.
Test [15] deals with HCT-116 colon.
The test system of test [16] is HCC-2998 colon.
In test [17] the test system is KM12 colon.
For test [18], the system named is T-47D breast.
The subject of test [19] is SR leukemia.

“And” between values parts separate entries of the source, which are not always exact repeats. Equal entries are not always repeated. This is part of a sample that, as a whole, favours compounds with a hit. Of some 83,000 tested, about 20% had one in any assay.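 Method: cells in 96-well plates; compound added at one concentration; 48 h incubation; percent growth measured; values under 10 scored active.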 Unmarked numbers belong to inactive results. The source made the active and inactive calls.

Consider `CCOC(=O)c1c(SC)nc(-c2ccc(Cl)cc2)sc1=N`, for which the growth in test [1] is -8.27% [100 µM] (active) and 5.36% [100 µM] (active).

In the case of `O=S1(=O)OCCO1`, the growth in [2] was 114%; in test [3], 104%; in test [4], 102%; in [5] it was 96.3%; in test [6] it was 99.4%; in [7], 117%. In addition, the growth in test [8] was 106%; in test [9] it was 106%; in test [10] it was 95.1%; in test [11], 99.7%; in [12], 117%; in test [13] it was 98.2%. In addition, the growth is 101% in test [14]; 98.8% in test [1]; 102% in test [15]; 110% in test [16]; 99.2% in test [17].

Regarding `c1ccc(CCN2CCCCC2)nc1`, the growth was 92.9% in [2]; 94.3% in test [3]; 108% in test [4]; 98.6% in test [5]; 99.3% in [6]; 99.2% in test [7]. The growth is 107% in [8]; 111% in test [9]; 109% in [11]; 91.1% in [18]; 99.8% in test [12]; 100% in test [13]. Also, the growth in test [14] is 112%; in test [1], 96.5%; in test [15], 99.9%; in test [16] it was 119%; in test [17], 110%.

On to `NC1CN2CCC1CC2` (configuration not stated), for which the growth in [2] was 97.8%; in test [3], 96.4%; in test [4] it was 97.8%; in test [5], 95.5%; in test [6], 106%; in test [7], 97.4%. The growth in [8] is 102%; in [9], 105%; in [10], 101%; in [11], 101%; in test [18], 91%; in test [12], 95%. Besides, the growth in test [13] was 104%; in test [14] it was 99.7%; in test [1] it was 90.5%; in test [15], 109%; in test [16], 114%; in [17], 115%.

Consider `COC12CC3C4=CCOC5CC(=O)N6c7ccccc7C1(CCN2C4)C6C53` (configuration not stated), for which the growth in test [3] was 104%; in test [4] it was 91.8%; in test [5] it was 121%; in [6], 97.5%; in test [7], 107%; in test [8], 108%. Besides, the growth in [9] is 117%; in [10], 117%; in test [11], 111%; in [18] it was 103%; in test [12], 96.3%; in [13] it was 114%. For the same compound, the growth in test [14] was 107%; in [1], 95.2%; in test [15], 108%; in test [16], 96%; in [17] it was 105%.

As for `COc1cc2c(cc1OC)-c1c3c(cc4c1[C@@H](C2)N(C)CC4)OCO3`, the growth is 11.9% in test [2]; 17.2% in test [19]; 23.9% in test [3]; 42.5% in test [5]; 44.2% in test [6]; 66.5% in test [7]. The growth is 76.1% in test [9]; 80.4% in test [10]; 43.5% in test [11]; 57.4% in test [18]; 55.8% in test [12]; 51.8% in [13]. The growth in test [14] was 35.1%; in [1], 22.9%; in [15], 16.1%; in test [16] it was -3.7% (active); in [17] it was 41.4%.

The record behind these values is PubChem BioAssay (NCI).
